High-throughput results from PubChem BioAssay.
Shown are actives, neighbours in structure and some others; about 2.4% of the full set was active somewhere.
FEN1 inhibitor: human FEN1 inhibition | P39748 | Recombinant FEN1 flap cleavage, fluorescence, 15 min | Potency, µM (series often up to 114 µM), without a hit: at the highest dose activity change, negative = inhibition, usual class: inhibitors | 0.35% of 390,000 active; note: % is set by controls: 0 for no effect and ±100 for the full control effect; nearly all actives have a fitted effect of over 65% in size
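FEN1 at 10 nM, compound pretreatment for 15 min (room temperature), 50 nM final substrate to initiate; endpoint reads at 0 and 15 min; DMSO-only plates used as vehicle background.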
Pol iota inh: blocks human DNA polymerase iota activity; AID 588590; 1% of 390,000 active; Pol iota fluorescent replication assay, 10 min; Q9UNA4; Potency, µM (series often up to 115 µM), without a hit: top-dose activity, negative = inhibition, most hits filed as inhibitors
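Pol iota at 10 nM preincubated 15 min with compounds at room temperature; reaction started with fluorescent substrate, 50 nM final. Fluorescence read kinetically at 0 and 10 min; buffer-only wells as negative control.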
Pol beta inh: inhibitors of human DNA polymerase beta; P06746; Pol beta primer extension/strand displacement, fluorescence kinetic; Potency, µM (doses to about 114 µM), for inactives: at the top dose activity change, negative = inhibition, usual class: inhibitors; 1.3% of 340,000 active; AID 485314; note: % is set by controls: 0 for no effect and ±100 for the full control effect
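Values derive from four-parameter Hill fits of normalized kinetic data: reads at 0 and 10 min following addition of 50 nM substrate to 10 nM Pol beta preincubated 15 min with compound.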
WRN inhibitor: inhibitors of human WRN helicase | WRN helicase unwinding, fluorescent forked duplex, kinetic | Potency, µM (titrated, usually from 114 µM), for the others: at the highest dose activity change, negative = inhibition, actives largely listed as inhibitors | Q14191 | 0.46% of 360,000 active; note: % is set by controls: 0 for no effect and ±100 for the full control effect; nearly all actives have a fitted effect of over 55% in size
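WRN at 20 nM final preincubated with compound 15 min at room temperature; reaction started with 100 nM fluorophore/quencher forked duplex oligonucleotide and 2 mM ATP final. Unwinding followed kinetically by red fluorescence (ex 525, em 598 nm).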
POLK inh: blocks human DNA polymerase kappa activity. purified Pol kappa, fluorescent DNA synthesis assay, 10 min. Potency, µM (highest dose often 107 µM), inactives show top-dose activity, negative = inhibition, actives largely listed as inhibitors. 0.53% of 400,000 active; note: % is set by controls: 0 for no effect and ±100 for the full control effect
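10 nM Pol kappa preincubated 15 min at room temperature with compounds, then reaction started with substrate at 50 nM final. Fluorescence read kinetically at 0 and 10 min; buffer-only wells served as negative control.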
POLH inh: blocks human DNA polymerase eta activity. Q9Y253. recombinant Pol eta, fluorescent DNA replication assay. Potency, µM (series often up to 114 µM), inactives show at the highest dose activity change, negative = inhibition, usual class: inhibitors. 1.2% of 390,000 active. AID 588591; note: % is set by controls: 0 for no effect and ±100 for the full control effect
Target sequence (Q9Y253 whole entry, looked up): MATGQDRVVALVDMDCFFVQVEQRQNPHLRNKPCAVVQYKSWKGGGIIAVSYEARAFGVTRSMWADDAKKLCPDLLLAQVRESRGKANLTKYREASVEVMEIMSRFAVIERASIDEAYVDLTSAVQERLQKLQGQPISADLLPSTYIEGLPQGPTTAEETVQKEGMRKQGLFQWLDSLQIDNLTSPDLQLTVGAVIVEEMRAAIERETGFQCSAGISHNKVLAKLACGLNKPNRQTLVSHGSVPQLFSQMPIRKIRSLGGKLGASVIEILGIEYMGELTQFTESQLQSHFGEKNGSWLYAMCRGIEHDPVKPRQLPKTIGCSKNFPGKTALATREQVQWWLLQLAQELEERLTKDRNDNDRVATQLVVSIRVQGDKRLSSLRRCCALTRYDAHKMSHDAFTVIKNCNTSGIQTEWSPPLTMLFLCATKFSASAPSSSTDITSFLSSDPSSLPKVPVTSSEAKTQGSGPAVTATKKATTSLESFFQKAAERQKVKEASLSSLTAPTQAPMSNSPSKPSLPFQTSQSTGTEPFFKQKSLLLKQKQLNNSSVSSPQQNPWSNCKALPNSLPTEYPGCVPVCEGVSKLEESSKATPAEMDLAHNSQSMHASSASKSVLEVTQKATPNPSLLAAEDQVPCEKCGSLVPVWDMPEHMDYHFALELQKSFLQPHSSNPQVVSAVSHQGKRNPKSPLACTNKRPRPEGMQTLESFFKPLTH
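Pol eta at 10 nM preincubated with compounds 15 min at room temperature; reaction started with fluorescent substrate (50 nM final) and read kinetically at 0 and 10 min.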
* marks the source's active call; other numbers are inactive results; u = inconclusive; x = no result shown; [ ] = remark or other dose. Calls come from the whole dose curve; as a rule, active = well fitted curve in the direction sought with a large enough effect; inconclusive = small, poorly fitted or top-dose-only effect, or another doubt; inactive = no such curve, though single readings can be large; an effect the other way counts as inactive or inconclusive. Potency is the fitted concentration of half-maximal effect.

SMILES	FEN1 inhibitor	Pol iota inh	Pol beta inh	WRN inhibitor	POLK inh	POLH inh
O=C(N/N=C/c1cccs1)c1cc(-c2ccc(Cl)s2)[nH]n1	-3%	u	45µM*	-5%[11.6 µM]	-26%	u
Oc1c(CN2CCOCC2)cc(CN2CCOCC2)c(O)c1O	u	u	x	22µM*	u	u
O=c1c(-c2cc(F)cc(F)c2)nc2cncnc2n1-c1ccccc1	x	x	x	x	-1%[60.1 µM]	x
COc1ccc2ccccc2c1C(O)c1nccn1C (stereo not drawn)	u	25µM*	-14%	-22%	-26%	-9%
Cc1oc(-c2cccc(Cl)c2)nc1CN1CCC(C(=O)NCc2ccco2)CC1	3%	0%	-1%	1%	-1%	-1%
Cc1ccccc1NC(=O)Cn1c(=O)n(CCC(=O)NCc2ccc3c(c2)OCO3)c(=O)c2sccc21	18%	6%	50µM*	x	-17%	-16%
COc1ccccc1CNC(=O)C(=O)NCC(c1cccs1)S(=O)(=O)c1ccccc1 (stereo not drawn)	-5%	10%	-14%	x	-7%[60.1 µM]	-6%
O=c1cc(-c2ccccc2O)oc2ccc3ccccc3c12	x	x	x	x	-6%[19.4 µM]	x
COc1ccc(N=Cc2cc(Cc3ccccc3Cl)cc([N+](=O)[O-])c2O)cc1OC	-26%	u	1%	2%	-16%	28µM*
CNC(=O)c1ccsc1NC(=O)c1sc2ccccc2c1Cl	-9%	u	14µM*	-22%	u	u
CCCCCCCCCCCCCCCCCC(=O)NCC(COP(=O)([O-])OCC[N+](C)(C)C)OCC (stereo not drawn)	x	-9%[58.9 µM]	0%[57.1 µM]	x	-15%[60.1 µM]	-3%[57.1 µM]
Cc1ccc(NC(=O)Cn2ncn3c(cc4ccccc43)c2=O)cc1C	-6%	37%	17%	x	-3%	-6%
CCNc1ncc2nc(-c3ccc(F)cc3)c(=O)n(Cc3ccc(F)cc3)c2n1	x	x	x	x	-4%[60.1 µM]	x
O=C(COC(=O)c1ccco1)NCc1ccco1	2%	-16%	-6%	-11%	-4%	-8%
COc1ccc(NS(=O)(=O)c2ccc(O)c(NC(=O)c3cc4c(C)nn(-c5ccc(F)cc5)c4s3)c2)cc1	56µM*	28µM*	10µM*	u	u	20µM*
CCOC(=O)Cn1c(=O)oc2cc(S(=O)(=O)Nc3ccccc3F)ccc21	-4%	11%	6%	x	5%	-7%
COc1cccc(/C=N/NC(=O)c2ccc3nc[nH]c3c2)c1	1%	-23%	u	3%	-4%	5%
Cc1c(Cl)cnc(NC(=O)COC(=O)c2ccc3c(c2)OCO3)c1Cl	40%	72%	5%	-25%	-4%	u
Cc1cccn2c(=O)c3cc(C(=O)NCCc4ccccc4)sc3nc12	-5%	u	14µM*	-17%	-24%	u
NN1C(=O)/C(=C\c2ccco2)SC1=S	1%	u	7.9µM*	-5%[11.6 µM]	u	-24%
CCOc1ccc(-c2cc(C(=O)NCc3ccccc3Cl)c3ccccc3n2)cc1	9%	7%	-11%	x	-2%[60.1 µM]	u
Cc1occc1C(=O)NCc1ccc2c(c1)OCO2	-6%	9%	1%	8%	-22%	u
CC(C)C[C@@H](NC(=O)[C@H](Cc1ccccc1)NC(=O)c1cnccn1)B(O)O	x	x	x	x	5%[19.4 µM]	x
Nc1ccc(C(=O)OCC(=O)Nc2cccc(S(=O)(=O)NC3=NCCCCC3)c2)cc1[N+](=O)[O-]	1%	65%	x	-20%	-3%	-9%
CCN(c1ccc(C)cc1C)S(=O)(=O)c1nnc(NC(=O)c2ccc(F)cc2)s1	2%	u	18µM*	x	-28%	-10%
SMILES	FEN1 inhibitor	Pol iota inh	Pol beta inh	WRN inhibitor	POLK inh	POLH inh
COc1ccc(NC(=O)NNC(=O)c2ccc(-c3ccccc3)cc2)cc1	-18%	u	7.9µM*	-8%	-17%	-16%
CCc1ccccc1OCC(=O)Nc1ccc(S(N)(=O)=O)cc1	-4%	-5%	-1%	8%	-6%	9%
CN(C)c1ccc(/C=C/C(=O)c2cccc(Br)c2)cc1	-12%	79µM*	u	u	u	-18%
CCN(CCO)c1nc(SC)nc2c1sc1nc(-c3ccco3)c3c(c12)CCC3	-9%	u	7.1µM*	-13%	u	-15%
CCc1ccccc1NC(=O)C1CCN(C2=NS(=O)(=O)C(c3ccc(C)c(C)c3)=C2C)CC1	-12%	-10%	13µM*	x	-33%	x
COc1cc(C(=O)OCC(=O)N2CCCC2=O)cc(OC)c1C	-12%	u	x	-19%	u	32µM*
COc1cc(-c2cnc3c(NC=O)cc(-c4ccc(N5CCN(C)CC5)cc4)cn23)cc(OC)c1OC	x	x	x	50µM*	x	x
O=c1c(=O)n(-c2cccc(Cl)c2)ccn1Cc1cccc(F)c1	-2%	9%	32µM*	x	-25%	-13%
COc1cc2c(cc1OC)C1C(=O)c3ccc4c(c3OC1CO2)C=CC(C)(C)O4 (stereo not drawn)	x	x	x	x	-10%[60.1 µM]	x
O=C(Cn1nc(Cc2cccnc2)c2ccccc2c1=O)Nc1cccc(C(F)(F)F)c1	89µM*	u	12%	x	u	-5%
CCCC(NC(=O)Cc1c(C)c2cc3c(C)c(C)oc3c(C)c2oc1=O)C(=O)N[C@@H](Cc1ccccc1)C(=O)O (stereo partly drawn)	-3%	u	28µM*	-16%	u	u
CCC1CCc2nc3sc(C(=O)Nc4ccc(C)cc4)c(N)c3cc2C1 (stereo not drawn)	-4%	-30%	18%	x	-13%	x
COc1cc2cc(Oc3ccc4ccc(=O)oc4c3)c(=O)oc2cc1OC(=O)/C=C/c1ccccc1	-30%	-12%	11%	1%	-21%	-2%
Cn1nc(-c2ccc(Cl)cc2)c2cc(C(=O)NCCCN3CCCC3)sc21	32µM*	u	50µM*	59%	-25%	9%
Cc1cccc(C(c2sc3nc(-c4ccco4)nn3c2O)N2CCOCC2)c1 (stereo not drawn)	9%	13%	29%	x	-6%[60.1 µM]	-6%
COc1ccc(-c2csc(NC(=O)c3cccc(N4C(=O)CCC4=O)c3)n2)cc1C	-2%	9%	-18%	-32%	-8%	-17%
C[C@@H]1NC(=O)[C@H](CC(N)=O)NC(=O)c2cc([N+](=O)[O-])cc(I)c2OCC[C@@H](C(=O)NC(CC(=O)O)C(N)=O)NC1=O (stereo partly drawn)	-17%	u	-21%	-12%	79µM*	20µM*
CCOc1cc(/C=C2/NC(=O)NC2=O)cc(Br)c1OCc1ccc(C(=O)O)cc1	u	u	25µM*	u	-1%	u
O=C1c2ccc(-c3ccc(F)cc3OCc3ccccc3)cc2S(=O)(=O)c2cccc(C(=O)N3CCN(c4ncc(Br)cn4)CC3)c21	9%	-18%	x	4%	-7%	7%
Cc1oc(-c2ccc(Cl)cc2)nc1Cn1c(=O)cc(C)c2c(C)nn(-c3ccccc3)c21	-4%	12%	-26%	x	8%	-7%
